Results filed as inconclusive are left out. Where a call stands in place of a potency, no number is given. Calls of active or inactive are those of the source. Calls follow the shape of the dose curve; as a rule, active = well fitted curve in the direction sought with a large enough effect; inconclusive = small, poorly fitted or top-dose-only effect, or another doubt; inactive = no such curve, though single readings can be large; an effect the other way counts as inactive or inconclusive.
Key:
[1] = target: Calcium and integrin-binding protein 1 (Homo sapiens) (UniProt Q99828); experiment: Validation qHTS for Identification of Calcium Integrin Binding protein 1 (CIB1) Competitor (AID 1508618)
Chain of Calcium and integrin-binding protein 1 (Homo sapiens) (Q99828 whole entry, looked up): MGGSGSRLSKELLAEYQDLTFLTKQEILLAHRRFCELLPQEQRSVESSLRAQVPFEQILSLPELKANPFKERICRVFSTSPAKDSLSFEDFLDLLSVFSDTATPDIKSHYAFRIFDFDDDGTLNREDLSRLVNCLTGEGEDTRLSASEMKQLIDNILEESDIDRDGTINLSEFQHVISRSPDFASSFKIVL
Summary of the method: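 CIB1-GST (1 uM final) in 5 mM HEPES pH 7.4, 125 mM NaCl, 5 mM CaCl2, 0.01% Tween20 was preincubated 15 min at room temperature with compound (up to 114 uM), then FITC-alphaIIb peptide (100 nM) added for 15 min; fluorescence polarization read.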

[2] = Primary qHTS for small molecule stabilizers of the endoplasmic reticulum resident proteome: Secreted ER Calcium Modulated Protein (SERCaMP) assay (AID 1508630)
Summary of the method: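 GLuc-SERCaMP-expressing SH-SY5Y cells, pretreated 16 h with compound, are challenged with thapsigargin to empty ER calcium stores; after 4 h, coelenterazine is added directly to the medium and luminescence is imaged.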

Papain (Carica papaya) = Papain (Carica papaya) (UniProt P00784); experiment: Primary qHTS assay for inhibitors of the protease papain (AID 1645873);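 also: papain turnover of Z-FR-AMC read as the AMC fluorescence gain over 10 min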; also: potency is read from the fitted curve at half-maximal effect
Chain of Papain (Carica papaya) (P00784 whole entry, looked up): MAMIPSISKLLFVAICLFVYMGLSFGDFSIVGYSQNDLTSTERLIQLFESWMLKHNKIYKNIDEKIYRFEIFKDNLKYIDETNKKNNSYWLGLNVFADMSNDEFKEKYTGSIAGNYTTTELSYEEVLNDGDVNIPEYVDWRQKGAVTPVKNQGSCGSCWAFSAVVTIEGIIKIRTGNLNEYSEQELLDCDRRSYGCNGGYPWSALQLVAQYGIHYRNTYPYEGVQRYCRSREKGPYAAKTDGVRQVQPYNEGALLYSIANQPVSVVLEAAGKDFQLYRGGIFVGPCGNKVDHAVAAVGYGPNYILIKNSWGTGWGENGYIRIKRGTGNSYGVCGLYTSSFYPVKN

What does the source list for CSc1nc(N)c2ncn([C@@H]3O[C@H](COP(=O)(O)OP(=O)(O)O)C(O)[C@H]3O)c2n1 (stereo partly specified)?
Potency [1]: inactive; Potency [2]: inactive; Potency (Papain (Carica papaya)): inactive

Which results are given for O=C(O)C1=CCCN(CCON=C(c2ccccc2)c2ccccc2)C1?
Potency [1]: inactive; Potency [2]: inactive; Potency (Papain (Carica papaya)): inactive

What does the source list for CCCCC[C@H](CC(=O)NO)C(=O)N[C@H](C(=O)N1CCC[C@H]1CO)C(C)C?
Potency [1]: inactive; Potency [2]: inactive; Potency (Papain (Carica papaya)): inactive

With NCCC1CCCC(CCN)N1 (stereo unspecified) as the compound, how does the Potency [1] read?
Its Potency is “inactive”.

And the Potency [2]?
Its Potency is “inactive”.

And the Potency (Papain (Carica papaya))?
Its Potency is “inactive”.

Which Potency [1] does the source give for Oc1ccc(Cn2cc[nH]c2=S)cc1 here?
The Potency was “inactive”.

And the Potency [2]?
The Potency was “inactive”.

What about the Potency (Papain (Carica papaya)) of the same compound?
Its Potency is “inactive”.

With COC1(C2=NCCN2)COc2ccccc2O1 (stereo unspecified) as the compound, how does the Potency [1] read?
The Potency was “inactive”.

And the Potency [2]?
The Potency was “inactive”.

What about the Potency (Papain (Carica papaya)) of the same compound?
The Potency was “inactive”.

For CC(=O)/C(C)=N/O, which Potency [1] is on record?
The Potency was “inactive”.

What about the Potency [2] of the same compound?
The Potency was “inactive”.

What about the Potency (Papain (Carica papaya)) of the same compound?
Its Potency is 2 µM (active).

Which results are given for Nc1ccc(CCNc2ncnc3c2ncn3C2OC(CO)C(O)C2O)cc1 (stereo unspecified)?
Potency [1]: inactive; Potency [2]: inactive; Potency (Papain (Carica papaya)): inactive

With COc1ccc2c(c1)CCC1C2CC[C@@]2(C)C1CC[C@@H]2NCCCCCCN1C(=O)C=CC1=O (stereo partly specified) as the compound, how does the Potency [1] read?
The Potency was “inactive”.

What about the Potency [2] of the same compound?
Its Potency is “inactive”.

What about the Potency (Papain (Carica papaya)) of the same compound?
The Potency was “inactive”.

What does the source list for COc1ccccc1N1CCN(CCCCNC(=O)c2ccc3ccccc3c2)CC1?
Potency [1]: inactive; Potency [2]: inactive; Potency (Papain (Carica papaya)): inactive

With NC(=O)c1ccccc1 as the compound, how does the Potency [1] read?
Its Potency is “inactive”.

And the Potency [2]?
Its Potency is “inactive”.

What about the Potency (Papain (Carica papaya)) of the same compound?
Its Potency is “inactive”.

With CSC(=N)N as the compound, how does the Potency [1] read?
Its Potency is “inactive”.

What about the Potency [2] of the same compound?
The Potency was “inactive”.

And the Potency (Papain (Carica papaya))?
The Potency was “inactive”.

Which results are given for NCCCCN=C(N)N?
Potency [1]: inactive; Potency [2]: inactive; Potency (Papain (Carica papaya)): inactive

Which results are given for Cn1c(=O)[nH]c2ncn(C)c2c1=O?
Potency [1]: inactive; Potency [2]: inactive; Potency (Papain (Carica papaya)): inactive

What does the source list for O=C(O)c1ccccc1Nc1ccccc1?
Potency [1]: inactive; Potency [2]: inactive; Potency (Papain (Carica papaya)): inactive

Which Potency [1] does the source give for O=C1C2C=CC=CC2=NC(=S)N1CCN1CCC(=C(c2ccc(F)cc2)c2ccc(F)cc2)CC1 (stereo unspecified) here?
Its Potency is “inactive”.

And the Potency [2]?
Its Potency is “inactive”.

And the Potency (Papain (Carica papaya))?
The Potency was “inactive”.

With Cn1cc(C(F)(F)F)nc1-c1ccc(OCC(O)CNCCOc2ccc(O)c(C(N)=O)c2)cc1 (stereo unspecified) as the compound, how does the Potency [1] read?
Its Potency is “inactive”.

What about the Potency [2] of the same compound?
Its Potency is “inactive”.

And the Potency (Papain (Carica papaya))?
The Potency was “inactive”.

With Cc1cccc(C(=O)NCN2CCN(c3ccccc3C#N)CC2)c1 as the compound, how does the Potency [1] read?
Its Potency is “inactive”.

And the Potency [2]?
The Potency was “inactive”.

And the Potency (Papain (Carica papaya))?
The Potency was “inactive”.

For NC[C@@H]1O[C@H](c2ccccc2)Cc2c1ccc(O)c2O, which Potency [1] is on record?
The Potency was “inactive”.

What about the Potency [2] of the same compound?
The Potency was “inactive”.

What about the Potency (Papain (Carica papaya)) of the same compound?
The Potency was “inactive”.

What does the source list for C[N+](C)(C)CC=O?
Potency [1]: inactive; Potency [2]: inactive; Potency (Papain (Carica papaya)): inactive

For CCn1c(=O)[nH]c2cc(Cl)c(Cl)cc21, which Potency [1] is on record?
The Potency was “inactive”.

And the Potency [2]?
The Potency was “inactive”.

And the Potency (Papain (Carica papaya))?
Its Potency is “inactive”.

For O=c1[nH]c2ccccc2c2ccccc12, which Potency [1] is on record?
Its Potency is “inactive”.

And the Potency [2]?
Its Potency is “inactive”.

What about the Potency (Papain (Carica papaya)) of the same compound?
The Potency was “inactive”.

From PubChem BioAssay (NCATS)
